This is one part of a sample in which hits are shown more often than they occur.
RMI FANCM FP – inhibitors of human RMI core complex binding to FANCM MM2; Fluorescence polarization, RMI core complex with F-MM2 peptide; active compounds read low; FP signal (polarization) at 33 µM; 0.58% of 70,000 active; AID 1159607; in the data active means FP signal below about 40
Starred values were filed as active, the others as inactive; ! = not active in a repeat.

SMILES	RMI FANCM FP
NCCc1cc(O)c(O)cc1O	59
CC12C/C(=C(\O)C(F)(F)F)C(=O)C=C1CCC1C2CCC2(C)C(O)CCC12 (configuration not stated)	52
CC(C)(O)[C@@H]1[C@H]2OC(=O)[C@@H]1[C@]1(O)C[C@H]3O[C@]34C(=O)O[C@H]2[C@]14C (tested in a mixture with another compound)	30*
O=C(CN1C(=O)CCC1=O)C(=O)Nc1ccc(Br)cc1C(=O)c1ccccc1Cl	50
O=C(Nc1cccnc1)c1cccn(Cc2cccc([N+](=O)[O-])c2)c1=O	53
CC(C)(O)[C@@H]1[C@H]2OC(=O)[C@@H]1[C@]1(O)C[C@H]3O[C@]34C(=O)O[C@H]2[C@]14C	53
O=C1C=CC(=O)c2c(O)cccc21	-18*
COc1cc2c(cc1OC)[C@@H]1C(=O)c3ccc4c(c3O[C@@H]1CO2)CC(C(C)C)O4 (some centres not stated)	55
O=C(Nc1ccc(Br)cc1C(=O)c1ccccc1)c1ccc2c(c1)OCO2	63
O=C1NC(=O)C(=Cc2ccc([N+](=O)[O-])s2)C(=O)N1	56
Cc1ccc(Cn2cccc(C(=O)Nc3ccc(F)c(F)c3)c2=O)cc1	63
COc1ccc(OC)c2sc(N3CCNCC3)nc12	72
Clc1ccc2nc(N3CCNCC3)sc2c1	69
O=C(Nc1ccc(S(=O)(=O)N2CC3CC(C2)c2cccc(=O)n2C3)cc1)c1ccco1 (configuration not stated)	62
CCN(CC)C(=O)N[C@@H]1C[C@@H]2c3cccc4[nH]cc(c34)C[C@H]2N(C)C1	52
O=C(/C=C/c1cccs1)C(=O)Nc1ccc(Br)cc1C(=O)c1ccccc1Cl	30*
CC12CCC3C(CCC4CCCCC43C)C1C/C(=C\c1ccc([N+](=O)[O-])cc1)C2=O (configuration not stated)	60
CCOC(=O)/C=C(\C)OP(=O)(OC)OC	58
CN(C)C(=O)Oc1ccc(C(=O)c2ccc(Cl)cc2)cc1	62
CC(CO)NC(=O)C1C=C2c3cccc4[nH]cc(c34)C[C@H]2N(C)C1 (some centres not stated)	42
COc1ccc2c(c1)[nH]c1c(C)nccc12	67
CC[C@@H](C(N)=O)N1CCCC1=O	26*
CC(Cc1ccc(O)cc1)NCC(O)c1cc(O)cc(O)c1 (configuration not stated)	-13*!
CC(=O)O[C@H]1CC[C@@]2(C)C(=CC[C@@H]3[C@@H]2CC[C@]2(C)C(=O)CC[C@@H]32)C1	9*
C/C(CC(c1ccccc1)c1c(O)c2ccccc2oc1=O)=N\O (configuration not stated)	55
SMILES	RMI FANCM FP
COc1cc2c(cc1OC)[C@@H]1C(=O)c3ccc(OC)c(CC=C(C)C)c3O[C@@H]1CO2	29*
Cc1[nH]c2ccc(O)cc2c1CCN	49
COc1cc(OC)c2c(c1)O[C@H](c1ccc(OC)c(OC)c1)[C@H](O)C2	60
O=C(CN1C(=O)c2ccccc2C1=O)Nc1ccc(Br)cc1C(=O)c1ccccc1	73
O=C(Cc1ccc(F)cc1)N1CCN(Cc2nc(C3CC3)cs2)CC1	60
O=C1c2ccccc2C(=O)c2ccccc21	58
COc1ccc(C2C(C#N)=C(N)Oc3c2c(=O)oc2ccccc32)cc1 (configuration not stated)	66
COC(=O)Nc1ccc(S(=O)(=O)F)cc1	60
CC(C)=CCCC1(C)C=Cc2c(O)c3c(c(CC=C(C)C)c2O1)OC12C(=CC4CC1C(C)(C)OC2(C/C=C(/C)C(=O)O)C4O)C3=O (configuration not stated)	54
Clc1nc(N2CCNCC2)c2[nH]cnc2n1	71

Screens (PubChem BioAssay)
